Assay results published in PubChem BioAssay (NCI).
This is part of a sample that, as a whole, favours compounds with a hit. Of some 79,000 tested, about 15% had one in any assay. Calls of active or inactive are those of the source. No stated cut-off is given here; in the data, active means growth inhibition above about 70%; inactive means the rest.

Assays:
[1] = NCI Yeast Anticancer Drug Screen. Data for the rad52 strain (AID 147);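 further: 0% = growth of vehicle-treated control cultures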; conditions: S. cerevisiae rad52 mutant growth inhibition, active compounds read high
Procedure, shortened: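 Inhibition of yeast growth, referenced to vehicle controls, was the measured output for a strain with defective DNA damage repair.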

[2] = NCI Yeast Anticancer Drug Screen. Data for the wt1 strain (AID 149);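 further: 0% = growth of vehicle-treated wt1 cultures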; conditions: S. cerevisiae wt1 strain (SPY 50644) growth inhibition, active compounds read high
Procedure, shortened: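 Using yeast strain wt1, compound-induced growth inhibition was determined against vehicle-treated cultures.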

[3] = NCI Yeast Anticancer Drug Screen. Data for the rad50EPP+ strain (AID 151);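 further: 0% = growth of vehicle-treated control cultures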; conditions: S. cerevisiae rad50 mutant strain, active compounds read high
Procedure, shortened: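 Genetically defined yeast (rad50EPP+, DNA damage repair alteration) is grown with compound, and inhibition of growth is expressed relative to vehicle-treated controls.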

[4] = NCI Yeast Anticancer Drug Screen. Data for the mgt1 strain (AID 153); conditions: S. cerevisiae mgt1 mutant growth inhibition, active compounds read high
Procedure, shortened: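 In the mgt1 strain, test compounds were added and growth inhibition was determined relative to vehicle-treated controls.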

[5] = NCI Yeast Anticancer Drug Screen. Data for the rad50 strain (AID 155);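 further: 0% = growth of vehicle-only cultures of the same strain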; conditions: S. cerevisiae rad50 strain growth inhibition, active compounds read high
Procedure, shortened: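 Relative growth inhibition (compound vs vehicle) was measured in yeast with a defined repair-gene alteration.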

[6] = NCI Yeast Anticancer Drug Screen. Data for the mec2-1 strain (AID 157); conditions: S. cerevisiae mec2-1 strain, active compounds read high
Procedure, shortened: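 Each compound was tested on mec2-1 yeast, a strain altered in DNA damage repair or cell cycle control. Growth inhibition is reported relative to vehicle.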

[7] = NCI Yeast Anticancer Drug Screen. Data for the rad14 strain (AID 159);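 further: 0% = growth of vehicle-treated control cultures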; conditions: S. cerevisiae rad14 strain growth inhibition, active compounds read high
Procedure, shortened: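 Screen for anticancer potential: a yeast strain altered in DNA damage repair is grown with compound, and reduced growth is quantified against vehicle controls.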

[8] = NCI Yeast Anticancer Drug Screen. Data for the sgs1 mgt1 strain (AID 161);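 further: 0% = growth of cultures given vehicle only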; conditions: S. cerevisiae sgs1 mgt1 strain, active compounds read high
Procedure, shortened: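 Inhibition of yeast growth, normalised to vehicle-treated controls, is reported for a strain bearing genetic alterations in DNA damage repair.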

[9] = NCI Yeast Anticancer Drug Screen. Data for the CLN2oe strain (AID 163);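 further: 0% = growth of vehicle-only control cultures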; conditions: S. cerevisiae CLN2oe strain, active compounds read high
Procedure, shortened: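 First, the altered yeast strain was treated with each compound; second, its growth was measured; finally, inhibition was derived by comparison with vehicle controls.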

[10] = NCI Yeast Anticancer Drug Screen. Data for the cln2 rad14 strain (AID 165);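 further: 0% = growth equal to vehicle treated cultures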; conditions: S. cerevisiae cln2 rad14 strain, active compounds read high
Procedure, shortened: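 Test compounds were added to cln2 rad14 yeast cultures; inhibition of growth was then determined by comparison with vehicle treatment.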

[11] = NCI Yeast Anticancer Drug Screen. Data for the bub3 strain (AID 167); conditions: S. cerevisiae bub3 mutant strain, active compounds read high
Procedure, shortened: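 Screening used yeast with an engineered genetic alteration affecting cell cycle control. Compound-exposed cultures were compared with vehicle cultures, and reduced growth was taken as inhibition.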

[12] = NCI Yeast Anticancer Drug Screen. Data for the wt2 strain (AID 169);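 further: 0% = growth of vehicle-treated yeast cultures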; conditions: S. cerevisiae wt2 strain growth inhibition, active compounds read high
Procedure, shortened: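 The panel's yeast strains carry defined changes in DNA repair or cell cycle genes. Each strain is grown with compound, and growth loss is scored relative to vehicle.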

[13] = NCI Yeast Anticancer Drug Screen. Data for the mlh1 strain (AID 171);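 further: 0% = growth of vehicle-treated control cultures of the same strain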; conditions: S. cerevisiae mlh1 strain growth inhibition, active compounds read high
Procedure, shortened: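 Inhibition values reflect reduced yeast growth in the presence of compound, referenced to vehicle controls, using a strain chosen for its alteration in DNA repair or cell cycle control.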

[14] = NCI Yeast Anticancer Drug Screen. Data for the mlh1 rad18 strain (AID 175); conditions: S. cerevisiae mlh1 rad18 strain growth inhibition, active compounds read high
Procedure, shortened: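 Inhibition values reflect reduced growth of mutant yeast versus vehicle-treated controls following compound exposure; the mutations affect DNA damage repair.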

[15] = NCI Yeast Anticancer Drug Screen. Data for the sgs1 strain (AID 173);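 further: 0% = growth of vehicle-only control cultures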; conditions: S. cerevisiae sgs1 mutant, active compounds read high
Procedure, shortened: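 Vehicle-treated cultures served as reference for growth inhibition of a yeast strain altered in DNA damage repair or cell cycle control after compound exposure.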

[16] = NCI Yeast Anticancer Drug Screen. Data for the rad18 strain (AID 177); conditions: S. cerevisiae rad18 mutant growth inhibition, active compounds read high
Procedure, shortened: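 Steps: expose repair-mutant yeast to compound; measure growth; express as inhibition relative to vehicle control.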

[17] = at 5.0 µM (retest, dose inferred, filed as 0.5)
[18] = at 50.0 µM (retest, dose inferred, filed as 5.0)

Measured: growth inhibition

CC(=O)C1(O)Cc2c(O)c3c(c(O)c2C(OC2CC(N)C(O)C(C)O2)C1)C(=O)c1ccccc1C3=O (stereo not given)
active: [1]; at 1.2 µM 82% | [1]; at 3.7 µM 92% | [1]; at 11.0 µM 95% | [1]; at 33.0 µM 96% | [1]; at 100.0 µM 97% | [2]; at 11.0 µM 88% | [2]; at 33.0 µM 96% | [2]; at 100.0 µM 98% | [3]; at 3.7 µM 92% | [3]; at 11.0 µM 97% | [3]; at 33.0 µM 98% | [3]; at 100.0 µM 98% | [4]; at 11.0 µM 92% | [4]; at 33.0 µM 97% | [4]; at 100.0 µM 98% | [5]; at 1.2 µM 86% | [5]; at 3.7 µM 92% | [5]; at 11.0 µM 94% | [5]; at 33.0 µM 97% | [5]; [18] 85% | [5]; at 50.0 µM 89.4% | [5]; at 100.0 µM 98% | [6]; at 11.0 µM 90% | [6]; at 33.0 µM 95% | [6]; at 50.0 µM 92.9% | [6]; at 100.0 µM 98% | [7]; at 11.0 µM 89% | [7]; at 33.0 µM 96% | [7]; at 100.0 µM 97% | [8]; at 50.0 µM 91% | [9]; at 11.0 µM 93% | [9]; at 33.0 µM 98% | [9]; at 100.0 µM 99% | [10]; at 50.0 µM 87.9% | [11]; at 11.0 µM 91% | [11]; at 33.0 µM 97% | [11]; at 50.0 µM 90.2% | [11]; at 100.0 µM 98% | [12]; at 11.0 µM 93% | [12]; at 33.0 µM 98% | [12]; at 100.0 µM 99% | [13]; at 11.0 µM 90% | [13]; at 33.0 µM 96% | [13]; at 100.0 µM 98%
inactive: [2]; at 1.2 µM 25% | [2]; at 3.7 µM 31% | [3]; at 1.2 µM 55% | [4]; at 1.2 µM 4% | [4]; at 3.7 µM 45% | [5]; [17] 24% | [6]; at 1.2 µM 15% | [6]; at 3.7 µM 50% | [6]; [17] -32% | [6]; [18] 47% | [7]; at 1.2 µM -4% | [7]; at 3.7 µM 33% | [8]; [17] -25% | [8]; [18] 65% | [9]; at 1.2 µM -1% | [9]; at 3.7 µM 46% | [10]; [17] -15% | [10]; [18] 41% | [11]; at 1.2 µM -7% | [11]; at 3.7 µM 8% | [11]; [17] -42% | [11]; [18] 16% | [12]; at 1.2 µM 2% | [12]; at 3.7 µM 27% | [13]; at 1.2 µM 1% | [13]; at 3.7 µM 22% | [14]; [17] -33% | [14]; [18] 54%

O=Nc1ccc(Nc2ccccc2)cc1
inactive: [1]; at 1.2 µM -40% | [1]; at 3.7 µM -58% | [1]; at 11.0 µM -71% | [1]; at 33.0 µM -11% | [2]; at 1.2 µM -33% | [2]; at 3.7 µM -26% | [2]; at 11.0 µM -13% | [2]; at 33.0 µM 28% | [3]; at 1.2 µM -14% | [3]; at 3.7 µM -10% | [3]; at 11.0 µM 29% | [4]; at 1.2 µM -50% | [4]; at 3.7 µM -60% | [4]; at 11.0 µM -32% | [4]; at 33.0 µM 63% | [5]; at 1.2 µM -41% | [5]; at 3.7 µM -45% | [5]; [17] 2% | [5]; at 11.0 µM -32% | [5]; at 33.0 µM 39% | [5]; [18] 30% | [6]; at 1.2 µM -33% | [6]; at 3.7 µM -38% | [6]; [17] -10% | [6]; at 11.0 µM -35% | [7]; at 1.2 µM -23% | [7]; at 3.7 µM -28% | [7]; at 11.0 µM -44% | [7]; at 33.0 µM 37% | [8]; [17] -5% | [8]; [18] 13% | [9]; at 1.2 µM -44% | [9]; at 3.7 µM -35% | [9]; at 11.0 µM -5% | [10]; [17] 29% | [10]; [18] 68% | [11]; at 1.2 µM -31% | [11]; at 3.7 µM -14% | [11]; [17] 4% | [11]; at 11.0 µM -16% | [12]; at 1.2 µM -52% | [12]; at 3.7 µM -47% | [12]; at 11.0 µM -59% | [12]; at 33.0 µM 54% | [15]; at 1.2 µM -40% | [15]; at 3.7 µM -42% | [15]; at 11.0 µM -28% | [15]; at 33.0 µM 55% | [14]; [17] 26% | [16]; at 1.2 µM -33% | [16]; at 3.7 µM -24% | [16]; at 11.0 µM 9%
active: [1]; at 100.0 µM 96% | [2]; at 100.0 µM 97% | [3]; at 33.0 µM 97% | [3]; at 100.0 µM 96% | [4]; at 100.0 µM 97% | [5]; at 50.0 µM 88.8% | [5]; at 100.0 µM 95% | [6]; at 33.0 µM 84% | [6]; [18] 95% | [6]; at 50.0 µM 91% | [6]; at 100.0 µM 97% | [7]; at 100.0 µM 96% | [8]; at 50.0 µM 93.2% | [9]; at 33.0 µM 97% | [9]; at 100.0 µM 96% | [10]; at 50.0 µM 86.3% | [11]; at 33.0 µM 97% | [11]; [18] 91% | [11]; at 50.0 µM 90.5% | [11]; at 100.0 µM 97% | [12]; at 100.0 µM 97% | [15]; at 100.0 µM 97% | [14]; [18] 93% | [14]; at 50.0 µM 89.5% | [16]; at 33.0 µM 77% | [16]; at 100.0 µM 96%
